SMILES strings stand for the structures. Where “and” joins values, the source holds several entries; their conditions need not be identical. Equal entries are not always repeated. Records with an inconclusive call do not appear. Calls of active or inactive are those of the source. Unless noted, the call rests on the fitted dose curve; in most records, active means well fitted curve in the direction sought with a large enough effect; inconclusive means small, poorly fitted or top-dose-only effect, or another doubt; inactive means no such curve, though single readings can be large; an effect the other way counts as inactive or inconclusive.

Test [1] is described as follows: qHTS assay for small molecule agonists of the antioxidant response element (ARE) signaling pathway measured by Nrf2-dependant transcriptional activity (AID 720636; active means well fitted curve in the direction sought with a large enough effect in the repeat runs; an effect the other way counts as inactive or inconclusive; further: % of control where 0% means no effect). In outline: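 Quantitative HTS format in HepG2 cells stably expressing an ARE-luciferase reporter; 16 hr compound treatment at 37 C, luciferase signal detected with ONE-Glo.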
In general terms: Quantitative high-throughput screening tests each substance at several concentrations.

A short description of test [2]: qHTS assay for small molecule antagonists of the retinoid-related orphan receptor gamma (ROR-gamma) signaling pathway - cell viability counter screen (AID 720652; active means well fitted curve in the direction sought with a large enough effect in the repeat runs; an effect the other way counts as inactive or inconclusive;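 further: compound exposure lasted 16 hr before ATP read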; further: potency means the concentration at half of the fitted maximal effect). A digest of the protocol:
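Cytotoxicity is quantified via intracellular ATP (CellTiter-Glo luminescence) in doxycycline-induced CHO ROR response element-luciferase reporter cells treated with compound for 16 hr at 37 C, 5% CO2.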

The nature of test [3]: qHTS assay for small molecule agonists of the antioxidant response element (ARE) signaling pathway measured by Nrf2-dependant transcriptional activity - cell viability counter screen (AID 720653; active means well fitted curve in the direction sought with a large enough effect in the repeat runs; an effect the other way counts as inactive or inconclusive; further: on the % scale 0 is the no-effect control and ±100 the full control effect). The following applies: ARE-bla HepG2 viability, CellTiter-Glo ATP luminescence, 16 h; stronger effect = lower value. A digest of the protocol:
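ARE-bla HepG2 cells (2,000/well) rested 5 hrs at 37C/5% CO2, then exposed to compounds in DMSO for 16 hrs. Viability was read in the same wells as intracellular ATP by luminescence, 30 min at room temperature after reagent addition.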

Test [4] is described as follows: qHTS Assay for Identifying Gametocytocidal Compounds (AID 743244). Further: potency means the concentration at half of the fitted maximal effect.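 On max response: on the % scale 0 is the no-effect control and ±100 the full control effect; actives lower the fluorescent signal which means gametocytes are killed.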 The following applies: P. falciparum 3D7 stage III-V gametocytes, alamarBlue, 72 h; max response: stronger effect = lower value. In outline: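 Compounds are pinned into medium, gametocytes (stage III–V, 3D7, 20,000 cells/well) added, and plates held 72 h at 37 °C in 5% CO2. AlamarBlue follows for 24 h before fluorescence reading.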

Test [5] in a line: qHTS assay for cell viability of HEK293 cells (AID 743288). Further: nearly all actives have a fitted effect of over 50% in size. Further: potency means the concentration at half of the fitted maximal effect. On max response: on the % scale 0 is the no-effect control and ±100 the full control effect. The following applies: ATP luminescence (CellTiter-Glo), 18 h; max response: stronger effect = lower value. A digest of the protocol:
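Luminescent ATP quantitation served as the viability read-out. Cells (parental HEK293, 2,000/well) received compounds after at least 5 h at 37 C and were exposed for 18 h before a 30 min room-temperature reagent step.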

Test [6] is described as follows: qHTS assay for cell viability of the p53RE-bla HCT-116 cell line (AID 743292). Further: on the % scale 0 is the no-effect control and ±100 the full control effect; nearly all actives have a fitted effect of over 55% in size. In outline: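 Viability of compound-treated p53RE-bla HCT-116 cells is taken from ATP-dependent luciferase luminescence. Treatment lasts 16 h at 37 C after a 5 h settling period; detection follows 30 min at room temperature.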
A short description of test [7]: qHTS profiling for inhibitors of Plasmodium falciparum (3D7) proliferation (AID 743322).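 Further: infected erythrocytes exposed to compound for 72 h before lysis; 100% = DMSO vehicle wells and 0% = 0.29 µM artemisinin.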 The following applies: P. falciparum 3D7 proliferation; at 28.7 µM (top of the series). A digest of the protocol:
(§1)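 Erythrocytes infected with P. falciparum (0.3% parasitemia, 2.5% hematocrit) incubated with compounds 72 h at 37 C, 5% CO2. Lysis with saponin/Triton buffer containing SYBR Green I, overnight at room temperature in the dark; DNA fluorescence (485/535 nm) normalised to 0.29 uM artemisinin and DMSO.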

A short description of test [8]: qHTS profiling for inhibitors of Plasmodium falciparum (DD2) proliferation (AID 743323; call rule not given here). The following applies: lower = more inhibition; at 28.7 µM (top of the series). In outline:
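1536-well qHTS; infected RBCs 0.3% parasitemia/2.5% Hct final; cpd 72 h 37 C 5% CO2; lysis buffer + SYBR Green I, o/n RT dark; FI 485/535; norm. to 0.29 uM artemisinin and DMSO, plate-stack corrected.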

Test [9] can be described thus: qHTS profiling of the MIPE4 collection as inhibitors of Plasmodium falciparum (3D7) proliferation (AID 743344; call rule not given here;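 further: scaled between DMSO vehicle wells and 0.29 µM artemisinin as full inhibition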). The following applies: P. falciparum 3D7 in erythrocytes, SYBR Green DNA fluorescence, 72 h; at 28.5 µM (top of the series). In outline: as §1
A short description of test [10]: qHTS profiling of the MIPE4 collection as inhibitors of Plasmodium falciparum (DD2) proliferation (AID 743345; call rule not given here). The following applies: P. falciparum Dd2 in erythrocytes, SYBR Green DNA, 72 h; at 28.5 µM (top of the series). A digest of the protocol: as §1

With `C[C@@H]1C[C@@H]([C@H](O)CC2CC(=O)NC(=O)C2)C(=O)[C@@H](C)C1`, the Potency result in test [1] and in test [2] was “inactive” in each case. In addition, the max response in [3] is 15.1% (inactive) and 0.954% (inactive) and 3.58% (inactive). For the same compound, the Potency was 2.82 µM (active) in test [4] and 0.126 µM (active) in test [5]. Also, in test [6], the outcome was inactive. Also, the remaining parasite growth % (stronger effect = lower value) in test [7] is -0.0842%. The compound further gave an activity, percent of control in test [8] of 0.342%. The parasite growth, % of DMSO control in test [9] was found to be 5.16%. Further, in test [10], the parasite growth remaining, % of DMSO control (lower = more inhibition) was found to be 6.36%.
With `CCCCCCCCCCCC[N+](C)(C)CCOc1ccccc1`, the Potency entry in [1] was “inactive”. Moreover, the Potency was 26.6 µM (active) in [2] and 8.91 µM (active) in test [4]. Also, the max response in [3] is -6.97% (inactive). Also, in test [6], the result was inactive.
For `CCCCCCCCCCCCCCCC[n+]1ccccc1`, the Potency entry in test [1] is “inactive”. In addition, the Potency in [4] was 7.08 µM (active).
`COP(=O)(OC)OC=C(Cl)Cl`: the Potency entry in test [1] and in test [2] was “inactive” each time. Further, the max response in [3] was -9.52% (inactive) [middle of 4 runs]; in test [4], -6.93% (inactive); in test [5], -9.07% (inactive) [middle of 4 runs]. For the same compound, in [6], the outcome was inactive.
As to `COP(=O)(OC)C(O)C(Cl)(Cl)Cl` (centres undefined), the values for the max response in test [3] and in test [5] were -9.64% (inactive) and -19.1% (inactive), respectively. Moreover, the outcome in test [6] was inactive.
Turning to `CCC(=O)O[C@H]1CC[C@H]2[C@@H]3CCC4=CC(=O)CC[C@]4(C)[C@H]3CC[C@]12C`, the Potency entry in test [1] was “inactive”. The max response was -2.38% (inactive) in [3], 11.3% (inactive) in test [4] and -26.1% (inactive) in test [5]. In addition, the outcome in test [6] was inactive.
As for `C[C@H]1C(=O)O[C@@H]2CCN3CC=C(COC(=O)[C@](C)(O)[C@]1(C)O)[C@H]23`, in test [1], the Potency entry was “inactive”. The max response was -1.85% (inactive) in test [3], 14.3% (inactive) in test [4] and -3.57% (inactive) in [5]. The outcome in test [6] was inactive.
Take `O=C(CCl)c1ccc(Cl)cc1Cl`: the Potency in test [2] is 21.1 µM (active); in test [5], 14.1 µM (active). In [4], the max response was 14.5% (inactive) and 7.69% (inactive).

(Values after PubChem BioAssay (NCATS).)
